# Screens as filed in PubChem BioAssay.
# Only some compounds are listed: those with a hit (about 11% of all), similar ones and a draw of the others.
# ALDH1A1 inh: inhibitors of human aldehyde dehydrogenase 1A1; Purified ALDH1A1, NADH fluorescence, propionaldehyde substrate; Potency, µM (doses to about 75.3 µM), for inactives: top-dose activity, negative = inhibition, usual class: inhibitors; P00352; 7.3% of 220,000 active;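 also: potency is read from the fitted curve at half-maximal effect; plate controls were no enzyme wells and a reference inhibitor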
# Target sequence (P00352 whole entry, looked up): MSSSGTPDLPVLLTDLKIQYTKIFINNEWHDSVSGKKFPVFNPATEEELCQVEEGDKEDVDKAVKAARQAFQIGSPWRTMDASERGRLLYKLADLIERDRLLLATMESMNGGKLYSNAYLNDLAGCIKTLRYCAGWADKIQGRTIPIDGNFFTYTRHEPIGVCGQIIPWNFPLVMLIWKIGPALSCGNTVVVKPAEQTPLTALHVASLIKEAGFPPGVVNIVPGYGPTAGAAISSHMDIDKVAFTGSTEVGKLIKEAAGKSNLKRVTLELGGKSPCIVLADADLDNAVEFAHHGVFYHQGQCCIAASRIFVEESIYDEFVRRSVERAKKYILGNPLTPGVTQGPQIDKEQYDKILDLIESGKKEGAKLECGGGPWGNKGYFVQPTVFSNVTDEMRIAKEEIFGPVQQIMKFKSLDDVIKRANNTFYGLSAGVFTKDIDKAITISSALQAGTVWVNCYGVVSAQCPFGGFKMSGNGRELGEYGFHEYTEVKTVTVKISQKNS
# PNC assembly inh: inhibitors of perinucleolar compartment assembly; PC3M PTB-GFP, PNC prevalence imaging, 16 h; hits give low values; activity change (PNC), negative = inhibition, % at 10 µM; 3.1% of 140,000 active; AID 2417;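 active = readout at or below -70, meaning at least 70% loss of cells showing the perinucleolar compartment, a nuclear body marking cancer cells; inconclusive = readout between -30 and a set limit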;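 also: plate controls were DMSO wells for no effect and camptothecin positive control wells for full effect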
#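 Compounds are pinned in duplicate onto adhered PC3M cells stably expressing GFP-tagged PTB and incubated 16 h at 37 C. Cells are then fixed, nuclei stained with Hoechst, and PNC-positive cells counted.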
# HPGD block: HPGD (human) dehydrogenase inhibition. AID 894. 4.3% of 150,000 active. Potency, µM, inactives show top-dose activity change, negative = inhibition, most hits filed as inhibitors. P15428. purified HPGD, NADH fluorescence kinetic, PGE2 substrate; also: potency is read from the fitted curve at half-maximal effect
#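 NADH formation kinetics: reaction with 30 uM PGE2 and 1 mM NAD+ (final), 20 nM enzyme, Tris-HCl pH 8 with Tween 20, after 15 min compound preincubation at room temperature. Fluorescence change, last versus first of five reads.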
# * marks the source's active call; other numbers are inactive results; ? = inconclusive; / = no result shown; ! = not confirmed by another sample; [ ] = remark or other dose. Unless noted, calls follow the shape of the dose curve; as a rule, active = well fitted inhibition curve with a large enough effect (not every such curve was filed as active); inconclusive = small, poorly fitted or top-dose-only effect, or another doubt; inactive = no such curve, though single readings can be large or run the other way. Unless noted, % is scaled to controls: 0 for no effect and ±100 for the full control effect.
SMILES,ALDH1A1 inh,PNC assembly inh,HPGD block
O=C(Oc1ccccc1)N1CCC[C@@]2(CCN(Cc3ccccc3)C2)C1,4%,/,-7%
COC(=O)Cc1cnc(NC(=O)C2C3CCC(C3)C2C(=O)O)s1 (configuration not stated),?,23,-20%
O=C(O)C(O)(c1ccc(-c2ccccc2)cc1)c1ccc(-c2ccccc2)cc1,-2%[13.5 µM],/,-14%
CN1CCN(c2ccc(C(N)=O)cc2[N+](=O)[O-])CC1,8%,-1,0%
C[C@]12Cc3cn4c(nc3C=C1CCC1C2CC[C@@]2(C)[C@H]1CC[C@@]2(O)C#N)nc1ccccc14 (some centres not stated),?,/,-17%
CCN(CC)C(=O)c1ccc(NC(=O)Cn2nc(C)c3ccccc3c2=O)cc1,?,?,10µM*
C=CCN1C(=O)NC(=O)/C(=C/c2cccn2C)C1=O,4%,-7,-23%
Cc1cc(/C=C2\C(=O)NC(=S)N(C)C2=O)c(C)n1C1CCCCC1,-8%,?,-1%
CCOC(=O)c1c(-n2c(C)cc(C=C3C(=O)NC(=O)NC3=O)c2C)sc2c1CCCC2,-2%,36,-17%
NC(=O)CN1CC(O)CC1=O (configuration not stated),2%,/,4%
CC[C@@H]1[C@@H]2Cc3ccc(O)cc3[C@@]1(CC)CCN2C,6%[13.5 µM],/,-2%
CC(C)c1nccn1Cc1ccc(Cl)cc1Cl,13%[13.5 µM],/,-1%
N#CC(C#N)=Cc1ccc(-c2ccccc2)o1,?,43,-14%
Cc1cc(C(=O)N2CCC3(CC2)OCCO3)cs1,-13%,42,?
CCCBr,5%,/,-3%
O=C(O)c1cc(Cl)ccc1Cl,?,/,-7%
COP(=O)(OC)O/C(=C\Cl)c1cc(Cl)c(Cl)cc1Cl,?,/,-9%
COC(=O)C1=Nc2ccccc2/C1=C\c1c(O)n(-c2cc(OC)ccc2OC)c(=O)[nH]c1=O,?,?,14µM*
O=[N+]([O-])c1cc(Cl)c(Cl)c(Cl)c1,?,/,-3%
C#CCN1C(C)=C(C(=O)CCO)[C@@H](c2cccc(-n3oo3)c2)C(C(=O)OC)=C1C,0%,/,-30%
CCOC(=O)c1ccc(NC(=O)C2C3C=CC(O3)C2C(=O)O)cc1 (configuration not stated),10µM*,-91*,-9%
O=C(O)C(Cl)Br (configuration not stated),?,/,-9%
COc1cc(/C=C2\C(=O)NC(=O)N(c3ccccc3)C2=O)cc(OC)c1OC,13µM*,-29,?
Cn1c(=O)c2[nH]cnc2n(C)c1=O.[CH2-][C@H](Cc1cccc2cc(C(=O)O)c(=O)oc12)OC.[Hg].[OH-],3.2µM*,/,4µM*
COC(=O)C[C@]1(C(=O)OC)CN(C#N)N(c2ccc(Cl)cc2)C12c1ccccc1-c1ccccc12,-4%,-100*,-26%
SMILES,ALDH1A1 inh,PNC assembly inh,HPGD block
CCOP(=O)(OCC)/C(C#N)=C/c1ccc(Br)cc1,2%,/,/
NCCCC(=O)OC1N=C(c2ccccc2Cl)c2cc(Br)ccc2NC1=O (configuration not stated),3%,/,/
O=c1[nH]sc2cc(F)ccc12,1.4µM*,/,/
O=C1NC(=O)N(c2ccccc2)C(=O)/C1=C\C=C\c1ccccc1,10µM*,/,/
CC1(C)CC(=O)C2=C(C1)OC(N)=C([N+](=O)[O-])C2c1ccc(C#N)s1 (configuration not stated),20µM*,/,/
COc1cccc2c1C13CC[N+]4(CC5CC5)CO[C@]1(CCC(=O)C3)C4C2,-3%,/,/
Fc1ccc(C(OCCN2CCN(C/C=C/c3ccccc3)CC2)c2ccc(F)cc2)cc1,-14%,/,/
CCCCN1C(=O)/C(=C/C=C/c2ccco2)C(=O)NC1=S,16µM*,-88*,10µM*
N#CC1(c2ccccc2)CCN(C2CC(=O)N(c3ccc(F)cc3)C2=O)CC1 (configuration not stated),32µM*,/,/
O=C(O)C1Sc2[nH]c(=O)sc2C2c3cc(Cl)ccc3OC(=O)C12 (configuration not stated),13µM*,-6,?
COc1cccc(-c2nc(CS(=O)CC(=O)N3CCC4(CC3)OCCO4)c(C)o2)c1 (configuration not stated),35µM*,21,-13%
O=P1(Nc2cccnc2)COc2ccccc2OC1,-5%,-7,7.1µM*
C=C(CC1(C(C)NP(=O)(c2ccccc2)c2ccccc2)CC1)c1ccccc1 (configuration not stated),5%,/,-12%
CCNC(=O)[C@H]1O[C@@H](n2cnc3c(N)ncnc32)[C@H](O)[C@H]1O,7%,/,-13%
O=C1NC(=O)C(=Cc2csc3ccccc23)C(=O)N1,10µM*,/,/
N#CC1(c2ccccc2)CCN(C2CC(=O)N(c3ccc4c(c3)OCO4)C2=O)CC1 (configuration not stated),8.9µM*,/,/
O=c1[nH]c(=O)n(CCc2ccc(F)cc2)c(O)c1C=NCc1ccc2c(c1)OCO2,11%,?,?
O=C(O)C[O][Sb][O]CC(=O)O,11%[13.5 µM],/,0%
CCOC(=O)c1ccccc1C(=O)OCC,4%,/,-12%
COc1ccc(C2C(C(=O)N3CCC4(CC3)OCCO4)c3cc(OC)c(OC)cc3C(=O)N2C)cc1 (configuration not stated),14µM*,-19,-16%
N[C@@H](Cc1c[nH]c2cc([N+](=O)[O-])ccc12)C(=O)O,4%[13.5 µM],/,-8%
CN1C(=O)N(C)C(=O)C2(Cc3ccccc3N3CCOCC32)C1=O (configuration not stated),20µM*,-29,-12%
C[C@@H](Cc1ccc(OCC(=O)O)cc1)NC[C@H](O)c1cccc(Cl)c1,-4%,/,-8%
CC1=NN(c2ccccc2)C(=O)C1/C=C1\C(=O)NC(=O)N(c2ccc(C)c(C)c2)C1=O (configuration not stated),-16%,53,-21%
NCC[C@H](O)C(=O)N[C@H]1C[C@@H](N)[C@@H](O[C@H]2O[C@@H](CN)[C@@H](O)[C@@H](O)[C@@H]2N)[C@@H](O[C@H]2O[C@@H](CO)[C@@H](O)[C@@H]2O)[C@@H]1O,6%[20.9 µM],/,-6%
SMILES,ALDH1A1 inh,PNC assembly inh,HPGD block
CCOc1cc2[nH]c(=S)n(CCCC(=O)N3CCC4(CC3)OCCO4)c(=O)c2cc1OCC,?,-27,-21%
C/C=C/C=O,-2%,/,-4%
C[C@@H](COc1ccccc1)N(CCCl)Cc1ccccc1,5%[20.9 µM],/,2%
CC(C)[C@H](CO)Nc1nc(Nc2cccc(Cl)c2)c2ncn(C(C)C)c2n1,?,/,-19%
OCCN1C2CCC1CC(O)(c1ccc(F)cc1)C2 (configuration not stated),8%,-1,-9%
CC[C@]1(c2cccc(O)c2)CCCCN(C)C1,-3%[20.9 µM],/,3%
COc1ccc(C(c2ccc(OC)cc2)C(Cl)(Cl)Cl)cc1,14µM*!,/,-8%
O=C(c1ccc(N2CCCCCC2)c([N+](=O)[O-])c1)N1CCC2(CC1)OCCO2,11µM*,/,/
N[C@]1(C(=O)O)CC[C@@H](C(=O)O)C1 (racemic),3%,/,/
O=C(OCCCCN1C(=O)c2ccccc2C1=O)c1ccc(Br)o1,?,1,16µM*
